Inconclusive results are not listed. Values without a mark were called inactive. Calls of active or inactive are those of the source. Calls come from the whole dose curve; as a rule, active = well fitted activation curve with a large enough effect in the signal ratio in the repeat runs (not every such curve was filed as active); inconclusive = weak or mixed curves, or effect the other way; inactive = flat fitted curve, though single readings scatter; the % refers to the signal ratio.
Assay: qHTS assay to identify small molecule agonists of the endoplasmic reticulum stress response signaling pathway (AID 1159516)
Details: ESRE-bla HeLa, ER stress beta-lactamase reporter, 5 h; series mostly up to 61 µM; activation: at the top concentration
From the text: National Center for Advancing Translational Sciences [NCATS]
NIH Chemical Genomics Center [NCGC]
U.S. Environmental Protection Agency [EPA]
National Institutes of Environmental Health Sciences [NIEHS]
National Toxicology Program [NTP]
U.S. Food and Drug Administration [FDA]
Endoplasmic Reticulum (ER) plays an important role in cellular signaling, protein folding/maturation, stress response, lipid biosynthesis, calcium storage and release etc. Under stress conditions, proteins in ER misfold or unfold, and leading to the expression of ER stress responsive genes. ER stress has been associated with a variety of pathophysiological conditions such as cancer, inflammation, neurodegenerative diseases, diabetes, ischemic heart disease etc. To identify the compounds that induce ER stress response, an ER stress reporter cell line, CellSensor ESRE-bla HeLa (Life Technologies, Carlsbad, CA) containing a beta-lactamase reporter gene under control of the Endoplasmic reticulum Stress Response Element (ESRE) was used to screen Tox21 10K compound library.
Tox21 Assay Protocol Summary:
ESRE-bla HeLa cells were dispensed at 1,500 cells/6 uL of assay medium per well into black wall/clear-bottom 1536-well plates using a Multidrop Combi (ThermoFisher Scientific, Waltham, MA) dispenser. After the assay plates were incubated at 37 C and 5% CO2 for an overnight, 23 nL of compounds dissolved in DMSO, positive controls or DMSO only was transferred to the assay plate by a Pintool station (Kalypsys, San Diego, CA). The assay plates were incubated at 37 C and 5% CO2 for 5 hr. One uL of LiveBLAzer B/G FRET substrate (Life Technologies) was added using a Flying Reagent Dispenser (Aurora Discovery, San Diego, CA) and the plates were incubated at room temperature for 2 hr. Fluorescence intensity (405 nm excitation, 460 nm and 530 nm emissions) was measured using an Envision plate reader (PerkinElmer, Shelton, CT).
% is set by controls: 0 for no effect and ±100 for the full control effect; potency is the fitted concentration of half-maximal effect.

Structure (SMILES)	activation	Potency
CCCC[P+](CC)(CCCC)CCCC (tested in a mixture with another compound)	-1.42% [at 78.8 µM]	–
Cc1ncc(C[n+]2csc(CCO)c2C)c(N)n1	-3.3%	–
O=C1NC(=O)C(=O)C(=O)N1	-2.9% [at 78.8 µM]	–
CCNC(=O)NC(=O)/C(C#N)=N/OC	-0.455%	–
CN(C)C(=O)Nc1cccc(OC(=O)NC(C)(C)C)c1	-0.692%	–
CCC[N+](CCC)(CCC)CCC	0.368%	–
c1ccc2c(c1)-c1cccc3cccc-2c13	–	49 µM (active)
CCc1cnc(C2=NC(C)(C(C)C)C(=O)N2)c(C(=O)O)c1 (stereo not given)	–	inactive
CCOP(=S)(OCC)SCSc1cc(Cl)ccc1Cl	-0.966%	–
C=CCN1C[C@H](C)N([C@H](c2ccc(C(=O)N(CC)CC)cc2)c2cccc(OC)c2)C[C@H]1C	-3.67%	–
CCOC(=O)c1cn2nc(OP(=S)(OCC)OCC)cc2nc1C	5.42%	–
CCCBr	-0.141%	–
Cc1nc2ccccc2c(=O)n1-c1ccccc1Cl	-0.852%	–
N#CC(C#N)=C(C#N)C#N	-1.31% [at 78.8 µM]	–
C[C@]12C=CC3=C4CCC(=O)C=C4CC[C@H]3[C@@H]1CC[C@@H]2O	-4.25%	–
CCSCc1ccccc1OC(=O)NC	-1.09%	–
O=C(O)C(Cl)(Cl)Br	0.72% [at 78.8 µM]	–
C=C(Cl)Cl	2.59% [at 78.8 µM]	–
O=C(NC(=O)c1cc(F)c(F)cc1Cl)Nc1cc(F)ccc1N1CCC(C(=O)O)CC1	-6.11%	–
CC(C)(c1ccccc1)c1cc(-n2nc3ccccc3n2)c(O)c(C(C)(C)c2ccccc2)c1	3.71%	–

Structure (SMILES)	activation	Potency
Cc1ccccc1	-3.27%	–
OCC1CO1 (stereo not given)	1.35% [at 78.8 µM]	–
O=S(=O)(c1ccccc1)c1ccccc1	-0.084%	–
CCCCC(CC)CO[N+](=O)[O-] (stereo not given)	-2.94%	–
Nc1ccccc1C(=O)OCCc1ccccc1	-4.24%	–
COc1ccc(C(O)(c2cncnc2)C2CC2)cc1 (stereo not given)	-2.3%	–
CCOP(=O)(SC(C)CC)N1CCSC1=O (stereo not given)	1.24%	–
CC(C)CCCCCCCOC(=O)c1ccccc1C(=O)OCCCCCCCC(C)C	-0.0368%	–
O=C(O)c1cc(Cl)ccc1Cl	-0.664%	–
Cc1cnc(C2=NC(C)(C(C)C)C(=O)N2)c(C(=O)O)c1 (stereo not given)	-1.93%	–
CC(CC(C(N)=O)(c1ccccc1)c1ccccc1)N(C)C (stereo not given)	-0.303%	–
NC(=S)c1c(Cl)cccc1Cl	5.05%	–
C1CCNCC1	0.154% [at 78.8 µM]	–
CCCCC1C(=O)NC(=O)N(C2CCCCC2)C1=O (stereo not given)	-3.15%	–
Cc1ccc(N)c(C)c1	–	inactive
CC(C)(C)c1ccc(CCOc2ncnc3ccccc23)cc1	-1.05%	–
CN1C(=O)CN=C(c2ccccc2)c2cc([N+](=O)[O-])ccc21	0.963%	–
CCCCCCCCCCCCCCCl	0.18% [at 78.8 µM]	–
CCCCCCCCP(=O)(O)O	0.579%	–
O=C(Cl)OCCOCCOC(=O)Cl	4.91%	–
